Test results as given in paper PMC7862700, “An all-to-all approach to the identification of sequence-specific readers for epigenetic DNA modifications on cytosine”.

What was measured:
Test in all cases: DAPPL (digital affinity profiling via proximity ligation, sequencing); 10 mM Tris-HCl pH 7.5, 50 mM NaCl, 1 mM DTT, 4% glycerol, room temperature, 30 min; GST-TFs on glutathione beads, 16-mer random dsDNA library, 0.1% formaldehyde crosslink after washing; high values mean tight binding
Settings in all cases: protein: recombinant; tags: N-terminal GST; dsDNA, one strand shown
ERF = biological target: T1, ERF (Homo sapiens, UniProt P50548 1-548)
T1 sequence: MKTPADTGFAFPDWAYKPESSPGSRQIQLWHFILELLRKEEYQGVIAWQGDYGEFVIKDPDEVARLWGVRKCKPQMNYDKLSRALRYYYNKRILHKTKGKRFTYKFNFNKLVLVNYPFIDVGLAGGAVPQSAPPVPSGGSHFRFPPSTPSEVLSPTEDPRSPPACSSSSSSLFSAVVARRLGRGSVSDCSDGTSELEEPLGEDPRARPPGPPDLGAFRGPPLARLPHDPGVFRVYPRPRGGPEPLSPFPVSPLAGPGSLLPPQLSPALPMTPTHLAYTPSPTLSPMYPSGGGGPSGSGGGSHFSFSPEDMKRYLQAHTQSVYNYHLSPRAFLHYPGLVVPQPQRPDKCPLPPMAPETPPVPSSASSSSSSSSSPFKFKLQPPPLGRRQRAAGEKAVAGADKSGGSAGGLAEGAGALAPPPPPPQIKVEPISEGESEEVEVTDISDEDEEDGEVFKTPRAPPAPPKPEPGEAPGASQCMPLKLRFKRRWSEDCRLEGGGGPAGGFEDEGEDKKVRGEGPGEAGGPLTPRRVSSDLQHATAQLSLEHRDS
Outline: (§1)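 Human transcription factors carrying a GST fusion were produced in yeast, bound to glutathione beads, tagged with DNA barcodes and pooled together with a tag-only sample. Each pool was held with 200 nmole of a random double-stranded 16-mer DNA library in Tris/NaCl/DTT/glycerol buffer for 30 min at room temperature, then washed, crosslinked in 0.1% formaldehyde, proximity-ligated with BsaI/T4 ligase (1 h, 37 °C), PCR-amplified and sequenced on an Illumina NextSeq500. Binding signal is the read frequency of each hexamer for a given factor divided by its frequency in the tag-only sample.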

ETV3L = biological target: T2, ETV3L (Homo sapiens, UniProt Q6ZN32 1-361)
T2 sequence: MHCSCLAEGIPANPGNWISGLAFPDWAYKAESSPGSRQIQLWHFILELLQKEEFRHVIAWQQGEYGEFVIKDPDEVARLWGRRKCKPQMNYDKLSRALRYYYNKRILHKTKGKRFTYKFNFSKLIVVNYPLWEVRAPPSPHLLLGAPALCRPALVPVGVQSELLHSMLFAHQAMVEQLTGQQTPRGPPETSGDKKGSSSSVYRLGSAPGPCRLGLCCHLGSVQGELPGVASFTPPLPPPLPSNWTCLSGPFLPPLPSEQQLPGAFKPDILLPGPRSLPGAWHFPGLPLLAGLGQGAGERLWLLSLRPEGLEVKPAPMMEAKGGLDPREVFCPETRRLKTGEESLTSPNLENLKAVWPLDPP
Outline: as §1

ETS2 = biological target: T3, ETS2 (Homo sapiens, UniProt P15036 1-469)
T3 sequence: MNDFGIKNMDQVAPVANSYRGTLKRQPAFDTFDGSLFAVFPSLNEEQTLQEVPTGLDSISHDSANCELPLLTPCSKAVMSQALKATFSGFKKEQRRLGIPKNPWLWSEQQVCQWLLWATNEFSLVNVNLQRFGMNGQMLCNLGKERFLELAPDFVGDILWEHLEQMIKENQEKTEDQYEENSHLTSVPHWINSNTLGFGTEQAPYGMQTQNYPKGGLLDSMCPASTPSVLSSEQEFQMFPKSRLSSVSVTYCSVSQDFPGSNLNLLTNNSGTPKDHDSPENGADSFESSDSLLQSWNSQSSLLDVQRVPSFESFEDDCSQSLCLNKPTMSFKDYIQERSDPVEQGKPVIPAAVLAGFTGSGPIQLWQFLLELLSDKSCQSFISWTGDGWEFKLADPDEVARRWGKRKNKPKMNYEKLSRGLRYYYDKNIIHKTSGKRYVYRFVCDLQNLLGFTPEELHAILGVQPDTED
Outline: as §1

SPDEF = biological target: T4, SPDEF (Homo sapiens, UniProt O95238 1-335)
T4 sequence: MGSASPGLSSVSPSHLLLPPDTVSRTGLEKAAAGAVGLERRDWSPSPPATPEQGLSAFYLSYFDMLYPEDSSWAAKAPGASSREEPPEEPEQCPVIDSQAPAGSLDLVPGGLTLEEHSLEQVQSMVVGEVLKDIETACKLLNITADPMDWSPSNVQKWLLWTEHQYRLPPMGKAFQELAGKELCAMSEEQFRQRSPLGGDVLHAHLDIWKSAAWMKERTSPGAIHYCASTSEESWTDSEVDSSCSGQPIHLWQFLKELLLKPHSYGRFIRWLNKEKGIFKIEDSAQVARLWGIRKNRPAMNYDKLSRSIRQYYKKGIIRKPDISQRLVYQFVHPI
Outline: as §1

ETV7 = biological target: T5, ETV7 (Homo sapiens, UniProt Q9Y603 1-341)
T5 sequence: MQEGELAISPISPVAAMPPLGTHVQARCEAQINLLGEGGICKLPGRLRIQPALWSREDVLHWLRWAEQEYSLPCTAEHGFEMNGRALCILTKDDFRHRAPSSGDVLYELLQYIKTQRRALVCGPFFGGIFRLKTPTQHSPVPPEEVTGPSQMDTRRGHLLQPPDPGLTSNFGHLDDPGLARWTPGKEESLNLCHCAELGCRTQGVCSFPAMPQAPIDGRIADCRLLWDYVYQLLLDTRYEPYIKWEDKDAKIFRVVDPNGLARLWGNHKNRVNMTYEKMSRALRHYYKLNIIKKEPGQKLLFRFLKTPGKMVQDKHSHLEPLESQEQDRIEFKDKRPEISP
Outline: as §1

ELF5 = biological target: T6, ELF5 (Homo sapiens, UniProt Q9UKW6-2 1-255)
T6 sequence: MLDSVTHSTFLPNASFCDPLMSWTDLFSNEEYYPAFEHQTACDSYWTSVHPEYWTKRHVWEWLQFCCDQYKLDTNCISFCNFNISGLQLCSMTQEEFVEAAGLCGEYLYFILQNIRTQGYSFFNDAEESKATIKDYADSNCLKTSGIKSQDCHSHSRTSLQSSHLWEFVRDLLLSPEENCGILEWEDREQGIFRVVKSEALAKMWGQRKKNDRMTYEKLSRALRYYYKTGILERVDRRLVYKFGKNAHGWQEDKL
Outline: as §1

ETV3 = biological target: T7, ETV3 (Homo sapiens, UniProt P41162-2 1-143)
T7 sequence: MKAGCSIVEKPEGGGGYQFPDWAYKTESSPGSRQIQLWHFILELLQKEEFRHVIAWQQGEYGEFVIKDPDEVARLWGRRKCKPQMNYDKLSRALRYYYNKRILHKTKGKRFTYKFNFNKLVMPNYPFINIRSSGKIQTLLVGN
Outline: as §1

ETV6 = ETV6 (Homo sapiens, UniProt P41212 1-452)
ETV6, sequence (P41212 whole entry): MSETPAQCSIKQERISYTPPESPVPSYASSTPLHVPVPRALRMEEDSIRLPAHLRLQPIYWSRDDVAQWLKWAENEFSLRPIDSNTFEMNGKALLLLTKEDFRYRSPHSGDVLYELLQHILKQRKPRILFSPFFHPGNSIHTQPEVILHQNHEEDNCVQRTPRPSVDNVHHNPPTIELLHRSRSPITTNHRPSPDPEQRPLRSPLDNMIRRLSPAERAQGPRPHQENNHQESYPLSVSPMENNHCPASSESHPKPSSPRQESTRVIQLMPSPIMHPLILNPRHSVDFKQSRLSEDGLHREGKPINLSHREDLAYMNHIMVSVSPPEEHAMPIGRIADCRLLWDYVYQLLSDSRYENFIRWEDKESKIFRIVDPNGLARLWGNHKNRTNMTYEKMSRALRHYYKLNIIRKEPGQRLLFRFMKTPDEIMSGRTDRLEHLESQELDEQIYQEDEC
Outline: as §1

| Sequence | binding signal (ERF) | binding signal (ETV3L) | binding signal (ETS2) | binding signal (SPDEF) | binding signal (ETV7) | binding signal (ELF5) | binding signal (ETV3) | binding signal (ETV6) |
| --- | --- | --- | --- | --- | --- | --- | --- | --- |
| GTCTTC | 1.29 fold enrichment (6-mer frequency, TF over GST control) | 1.23 fold enrichment (6-mer frequency, TF over GST control) | 1.4 fold enrichment (6-mer frequency, TF over GST control) | 1.27 fold enrichment (6-mer frequency, TF over GST control) | 1.14 fold enrichment (6-mer frequency, TF over GST control) | 1.72 fold enrichment (6-mer frequency, TF over GST control) | 1.4 fold enrichment (6-mer frequency, TF over GST control) | 1.32 fold enrichment (6-mer frequency, TF over GST control) |
| CCTATT | 1.6 fold enrichment (6-mer frequency, TF over GST control) | 1.64 fold enrichment (6-mer frequency, TF over GST control) | 1.49 fold enrichment (6-mer frequency, TF over GST control) | 1.51 fold enrichment (6-mer frequency, TF over GST control) | 1.52 fold enrichment (6-mer frequency, TF over GST control) | 1.53 fold enrichment (6-mer frequency, TF over GST control) | 1.52 fold enrichment (6-mer frequency, TF over GST control) | 1.59 fold enrichment (6-mer frequency, TF over GST control) |
| TCCACC | 1.25 fold enrichment (6-mer frequency, TF over GST control) | 1.22 fold enrichment (6-mer frequency, TF over GST control) | 1.21 fold enrichment (6-mer frequency, TF over GST control) | 1.1 fold enrichment (6-mer frequency, TF over GST control) | 1.12 fold enrichment (6-mer frequency, TF over GST control) | 1.19 fold enrichment (6-mer frequency, TF over GST control) | 1.29 fold enrichment (6-mer frequency, TF over GST control) | 1.26 fold enrichment (6-mer frequency, TF over GST control) |
| GCGTCC | 1.32 fold enrichment (6-mer frequency, TF over GST control) | 1.24 fold enrichment (6-mer frequency, TF over GST control) | 1.18 fold enrichment (6-mer frequency, TF over GST control) | 1.56 fold enrichment (6-mer frequency, TF over GST control) | 1.17 fold enrichment (6-mer frequency, TF over GST control) | 1.25 fold enrichment (6-mer frequency, TF over GST control) | 1.24 fold enrichment (6-mer frequency, TF over GST control) | 1.19 fold enrichment (6-mer frequency, TF over GST control) |
| CGGAAG | 2.46 fold enrichment (6-mer frequency, TF over GST control) | 2.71 fold enrichment (6-mer frequency, TF over GST control) | 3.01 fold enrichment (6-mer frequency, TF over GST control) | 3.02 fold enrichment (6-mer frequency, TF over GST control) | 2.8 fold enrichment (6-mer frequency, TF over GST control) | 3.37 fold enrichment (6-mer frequency, TF over GST control) | 3.28 fold enrichment (6-mer frequency, TF over GST control) | 3.4 fold enrichment (6-mer frequency, TF over GST control) |
| CATCTG | 1.35 fold enrichment (6-mer frequency, TF over GST control) | 1.23 fold enrichment (6-mer frequency, TF over GST control) | 1.24 fold enrichment (6-mer frequency, TF over GST control) | 1.23 fold enrichment (6-mer frequency, TF over GST control) | 1.33 fold enrichment (6-mer frequency, TF over GST control) | 1.23 fold enrichment (6-mer frequency, TF over GST control) | 1.17 fold enrichment (6-mer frequency, TF over GST control) | 1.11 fold enrichment (6-mer frequency, TF over GST control) |
| GGATAT | 1.62 fold enrichment (6-mer frequency, TF over GST control) | 1.55 fold enrichment (6-mer frequency, TF over GST control) | 1.66 fold enrichment (6-mer frequency, TF over GST control) | 2.38 fold enrichment (6-mer frequency, TF over GST control) | 1.48 fold enrichment (6-mer frequency, TF over GST control) | 1.92 fold enrichment (6-mer frequency, TF over GST control) | 1.71 fold enrichment (6-mer frequency, TF over GST control) | 1.6 fold enrichment (6-mer frequency, TF over GST control) |
| ACCGCT | 1.21 fold enrichment (6-mer frequency, TF over GST control) | 1.12 fold enrichment (6-mer frequency, TF over GST control) | 1.1 fold enrichment (6-mer frequency, TF over GST control) | 1.06 fold enrichment (6-mer frequency, TF over GST control) | 1.13 fold enrichment (6-mer frequency, TF over GST control) | 1.05 fold enrichment (6-mer frequency, TF over GST control) | 1.04 fold enrichment (6-mer frequency, TF over GST control) | 1.15 fold enrichment (6-mer frequency, TF over GST control) |
